From PubChem BioAssay (Tox21)
Inconclusive results are not listed. Calls of active or inactive are those of the source. Unless noted, calls follow the shape of the full dose curve.

Experiments:
[1] = qHTS assay to identify small molecule agonists of the vitamin D receptor (VDR) signaling pathway - cell viability counter screen (AID 743224; active = well fitted curve in the direction sought with a large enough effect in the repeat runs; an effect the other way counts as inactive or inconclusive; also: series mostly up to about 63 µM; % is scaled to controls: 0 for no effect and ±100 for the full control effect; nearly all actives have a fitted effect of over 50% in size)
Outline: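 Luminescence from CellTiter-Glo, read after 30 min at room temperature, reports viability of VDR-bla cells treated with compounds for 16 h at 37C in the wells used for the beta-lactamase FRET read.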

[2] = qHTS assay to identify small molecule antagonists of the vitamin D receptor (VDR) signaling pathway - cell viability counter screen (AID 743225; active = well fitted curve in the direction sought with a large enough effect in the repeat runs; an effect the other way counts as inactive or inconclusive; also: % is scaled to controls: 0 for no effect and ±100 for the full control effect; nearly all actives have a fitted effect of over 50% in size)
Outline: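 Same-well multiplex: following 16 h treatment of HEK 293T cells carrying a UAS-driven beta-lactamase reporter with compound and agonist (3 nM final), and a 2 h FRET substrate step, CellTiter-Glo was added and luminescence read after 30 min.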

[3] = qHTS assay to identify small molecule agonists of the NFkB signaling pathway (AID 1159509; active = well fitted curve in the direction sought with a large enough effect in the signal ratio in the repeat runs, not every such curve was filed as active; the % refers to the signal ratio; also: series mostly up to about 61 µM; % is scaled to controls: 0 for no effect and ±100 for the full control effect)
Outline: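 NFkB-bla ME-180 cells with a beta-lactamase reporter under an NF-kB response element were plated overnight, treated with compounds in DMSO for 5 hr at 37 C, then loaded with FRET substrate for 1.5 hr at room temperature.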

[4] = qHTS assay to identify small molecule agonists of the NFkB signaling pathway - cell viability counter screen (AID 1159515); also: series mostly up to about 61 µM; % is scaled to controls: 0 for no effect and ±100 for the full control effect; nearly all actives have a fitted effect of over 55% in size
Outline: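 Luminescence from CellTiter-Glo (30 min, room temperature) gives viability, measured in the same wells as the beta-lactamase reporter read. Cells were NFkB-bla ME-180, 2,000 per well, treated 5 hr with compounds.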

[5] = qHTS assay to identify small molecule agonists of the endoplasmic reticulum stress response signaling pathway (AID 1159516; active = well fitted activation curve with a large enough effect in the signal ratio in the repeat runs, not every such curve was filed as active; the % refers to the signal ratio; also: % is scaled to controls: 0 for no effect and ±100 for the full control effect)
Outline: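 Read-out is beta-lactamase cleavage of a FRET substrate (405 nm excitation; 460 and 530 nm emissions) in ESRE-bla HeLa cells after a 5 hr compound exposure at 37 C. Substrate incubation ran 2 hr at room temperature.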

[6] = qHTS assay to identify small molecule agonists of the endoplasmic reticulum stress response signaling pathway - cell viability counter screen (AID 1159517);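 also: HeLa cells carrying an ER stress response element beta-lactamase reporter; series mostly up to about 61 µM; % is scaled to controls: 0 for no effect and ±100 for the full control effect; nearly all actives have a fitted effect of over 50% in size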
Outline: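 Counter-screen wells were identical to the reporter wells. Cells were plated at 1,500 per well and dosed for 5 hr, then read for luminescence 30 min after CellTiter-Glo addition.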

[7] = qHTS assay to identify small molecule antagonists of the retinoid-related orphan receptor gamma (ROR-gamma) signaling pathway - cell viability counter screen (AID 1159520; active = well fitted curve in the direction sought with a large enough effect in the repeat runs; an effect the other way counts as inactive or inconclusive; also: % is scaled to controls: 0 for no effect and ±100 for the full control effect; nearly all actives have a fitted effect of over 50% in size)
Outline: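 Tet-on ROR gamma CHO cells were given compounds for 2 hr, then doxycycline hyclate at 1 uM final, and incubated 16 hr at 37 C. Viability was measured as ATP content by CellTiter-Glo luminescence.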

[8] = qHTS assay to identify small molecule agonists of the AP-1 signaling pathway - cell viability counter screen (AID 1159525); also: nearly all actives have a fitted effect of over 55% in size
Outline: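 AP-1-bla ME-180 cells in Opti-MEM with 0.5% dialyzed FBS, compound exposure 5 h at 37 C in 15-point titration. Viability read in the same wells as ATP content by CellTiter-Glo luminescence, normalised to tetra-n-octylammonium bromide and DMSO controls.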

[9] = qHTS assay to identify small molecule agonists of the AP-1 signaling pathway (AID 1159526); also: potency is read from the fitted curve at half-maximal effect; as to activation: % is scaled to controls: 0 for no effect and ±100 for the full control effect
[10] = target: Nuclear receptor ROR-gamma (Homo sapiens) (UniProt P51449); experiment: qHTS assay to identify small molecule antagonists of the retinoid-related orphan receptor gamma (ROR-gamma) signaling pathway (AID 1159521; active = well fitted curve in the direction sought with a large enough effect in the repeat runs; an effect the other way counts as inactive or inconclusive)
Outline: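 Inducible-expression reporter assay: doxycycline (1 uM final) switched on RORγ in CHO cells bearing a ROR response element-luciferase construct, with test compounds present from 2 h beforehand. Decreased luminescence after 16 h defined antagonist activity.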

NNS(=O)(=O)c1ccc(Oc2ccc(S(=O)(=O)NN)cc2)cc1
inactive: Potency [1] | Potency [2] | outcome [3] | outcome [4] | outcome [5] | outcome [6] | Potency [7] | outcome [8] | Potency [9]

CN1CCN(c2c(F)cc3c(=O)c(C(=O)O)cn4c3c2SCC4)CC1
inactive: Potency [1] | Potency [2] | outcome [3] | outcome [4] | outcome [5] | outcome [6] | Potency [7] | outcome [8] | Potency [9]

Nc1ccc(Oc2ccc(N)c(N)c2)cc1
inactive: Potency [1] | outcome [3] | outcome [5] | outcome [6] | Potency [7] | Potency [10] | outcome [8]

CN1[C@@H]2CC[C@H]1CC(OC(=O)c1c[nH]c3ccccc13)C2 (some centres undefined)
active: Potency [9] 23.9 µM
inactive: Potency [1] | Potency [2] | outcome [3] | outcome [4] | outcome [5] | outcome [6] | Potency [7] | outcome [8]

C[C@@H]1CN(c2c(F)c(F)c3c(=O)c(C(=O)O)cn(C4CC4)c3c2F)C[C@H](C)N1
inactive: Potency [1] | Potency [2] | outcome [3] | outcome [4] | outcome [5] | outcome [6] | activity, negative = cytotoxicity [7] 3.95% [at 19 µM] | viability change, negative = cytotoxic [8] 7.6% [at 15.8 µM] | activation [9] -3.66% [at 15.8 µM]

O=c1[nH]c(=O)n([C@H]2C[C@H](O)[C@@H](CO)O2)cc1C(F)(F)F
inactive: Potency [1] | Potency [2] | outcome [3] | outcome [4] | outcome [5] | outcome [6] | Potency [7] | outcome [8] | Potency [9]

CC(C)CCCCCCc1ccc(OCCOCCO)cc1
inactive: Potency [1] | Potency [2] | outcome [3] | outcome [4] | outcome [5] | outcome [6] | Potency [7] | outcome [8] | Potency [9]

CCN(CC)C(=O)N(CC)CC
inactive: Potency [1] | Potency [2] | outcome [3] | outcome [4] | outcome [5] | outcome [6] | Potency [7] | outcome [8] | Potency [9]

CC/C=C\CCOC(=O)C(C)C
inactive: Potency [2] | outcome [3] | outcome [4] | outcome [5] | outcome [6] | Potency [7] | outcome [8] | Potency [9]

N#Cc1ccc(C(c2ccc(C#N)cc2)n2cncn2)cc1
inactive: Potency [1] | Potency [2] | outcome [3] | outcome [4] | outcome [5] | outcome [6] | Potency [7] | outcome [8] | Potency [9]

O=C(O)c1ccccc1Nc1cc(Cl)ccc1C(=O)O
inactive: outcome [3] | outcome [5] | outcome [6] | activity, negative = cytotoxicity [7] -2.84% [at 19 µM] | activity change, negative = inhibition [10] -10.7% [at 19 µM]

CCCCNCCCC
inactive: Potency [1] | Potency [2] | outcome [3] | outcome [4] | outcome [5] | outcome [6] | Potency [7] | outcome [8] | Potency [9]

CCOC(=O)c1cc(=O)c2c(OCC(COc3cccc4oc(C(=O)OCC)cc(=O)c34)OC(=O)[C@@H](N)CCCCN)cccc2o1
inactive: Potency [1] | Potency [2] | outcome [3] | outcome [4] | outcome [5] | outcome [6] | Potency [7] | outcome [8] | Potency [9]

OCc1ccccc1O
inactive: Potency [1] | Potency [2] | outcome [3] | outcome [4] | outcome [5] | outcome [6] | Potency [7] | outcome [8] | Potency [9]
